Compound activity from PubChem BioAssay.
The list is not random: actives were taken first. Their share in the collection is about 9.5%.
Tau FP inhib: inhibitors of human tau fibril formation | K18 P301L tau heparin fibrillization, Alexa594 FP, 6 h | P10636 | Potency, µM (titrated, usually from 57.7 µM), for inactives: at the top dose activity, negative = inhibition, most hits filed as inhibitors | actives 0.39% (n = 280,000); further: nearly all actives have a fitted effect of over 55% in size
Target sequence (P10636 561-689 P618L limits assumed): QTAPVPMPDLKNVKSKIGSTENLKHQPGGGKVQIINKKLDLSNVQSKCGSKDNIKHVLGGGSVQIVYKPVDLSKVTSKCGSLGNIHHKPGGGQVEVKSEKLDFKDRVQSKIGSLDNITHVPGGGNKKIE
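Quantitative HTS format: compounds meet 15 uM recombinant K18 P301L tau and Alexa 594-tau tracer in 100 mM sodium acetate pH 7; 20 uM heparin triggers fibrillization at 37 C over 6 hr; FP gives the signal.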
HPGD block: inhibitors of human 15-hydroxyprostaglandin dehydrogenase (HPGD); P15428; purified HPGD, NADH fluorescence kinetic, PGE2 substrate; Potency, µM, inactives show at the highest dose activity change, negative = inhibition, most hits filed as inhibitors; actives 4.3% (n = 150,000); AID 894; active means well fitted inhibition curve with a large enough effect, not every such curve was filed as active; inconclusive means small, poorly fitted or top-dose-only effect, or another doubt; inactive means no such curve, though single readings can be large or run the other way
Target sequence (P15428 whole entry, looked up): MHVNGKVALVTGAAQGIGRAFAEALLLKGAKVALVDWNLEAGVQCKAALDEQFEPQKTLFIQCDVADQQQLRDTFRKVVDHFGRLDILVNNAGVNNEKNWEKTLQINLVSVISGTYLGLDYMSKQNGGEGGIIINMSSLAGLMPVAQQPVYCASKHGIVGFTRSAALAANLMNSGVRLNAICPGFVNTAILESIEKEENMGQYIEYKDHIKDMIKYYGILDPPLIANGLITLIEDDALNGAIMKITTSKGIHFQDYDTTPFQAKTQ
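20 nM HPGD preincubated 15 min at room temperature with compound in 50 mM Tris-HCl pH 8, 0.01% Tween 20. Started with 1 mM NAD+ and 30 uM prostaglandin E2; NADH fluorescence (360/450 nm) read 5 times over 30-s intervals, last minus first.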
NPSR antag: antagonists of human neuropeptide S receptor cAMP signaling. Q6W5P4. CHO-NPSR cells, cAMP TR-FRET, antagonist mode. Potency, µM (doses to about 38.3 µM), for inactives: at the highest dose activity change, negative = inhibition, usual class: inhibitors. actives 1% (n = 220,000); further: nearly all actives have a fitted effect of over 50% in size
Tau ThT inhib: blocks human tau fibril formation measured by thioflavin T; P10636; recombinant tau K18 P301L, heparin-induced fibrillization, ThT fluorescence; Potency, µM (series often up to 57.4 µM), for the others: at the highest dose activity, negative = inhibition, hits mostly inhibitors; actives 2.1% (n = 270,000); further: nearly all actives have a fitted effect of over 55% in size
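Aggregation was driven by heparin (20 uM final) acting on recombinant tau […] bearing P301L in 100 mM sodium acetate pH 7; fibrils were detected with Thioflavin T.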
ALDH1A1 inh: blocks purified human ALDH1A1 activity | Purified ALDH1A1, NADH fluorescence, propionaldehyde substrate | Potency, µM (doses to about 75.3 µM), without a hit: top-dose activity, negative = inhibition, most hits filed as inhibitors | actives 7.3% (n = 220,000); active means well fitted inhibition curve with a large enough effect, not every such curve was filed as active; inconclusive means small, poorly fitted or top-dose-only effect, or another doubt; inactive means no such curve, though single readings can be large or run the other way;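 further: plate controls were no enzyme wells and a reference inhibitor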
Tau fluor counter: counter-screen for tau fibril formation inhibitors | Potency, µM (highest dose often 57.7 µM), without a hit: at the highest dose activity change, negative = decrease | tau K18 P301L (four-repeat tau fragment) Alexa594 fluorescence, heparin fibrillization | actives 0.93% (n = 280,000); further: nearly all actives have a fitted effect of over 55% in size
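Human K18 P301L tau (15 uM unlabeled plus 0.24 uM Alexa 594-labeled, final) in 100 mM sodium acetate pH 7 was mixed with compound and 20 uM heparin and incubated 6 hr at 37 C.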
* = called active by the depositor; u = inconclusive; x = not tested or not shown; [ ] = remark or other dose. Unless noted, the call rests on the fitted dose curve; in most records, active means well fitted curve in the direction sought with a large enough effect; inconclusive means small, poorly fitted or top-dose-only effect, or another doubt; inactive means no such curve, though single readings can be large; an effect the other way counts as inactive or inconclusive. Unless noted, on the % scale 0 is the no-effect control and ±100 the full control effect; potency means the concentration at half of the fitted maximal effect.

SMILES	Tau FP inhib	HPGD block	NPSR antag	Tau ThT inhib	ALDH1A1 inh	Tau fluor counter
Cc1ccc(O)c(-c2cc(C(=O)Nc3ccc(S(=O)(=O)Nc4nc(C)cc(C)n4)cc3)[nH]n2)c1	-4%	0.89µM*	-25%	-7%	3%	u
Cc1ccc(-c2cc(C(F)(F)F)n3ncc(C(=O)N4CCN(C)CC4)c3n2)cc1	7%	u	-8%[46.1 µM]	1%	u	4%
COc1ccc(OC)c(-n2cnc3cc(C(=O)O)ccc32)c1	-11%	16µM*	u	-4%	5%	2%
O=C(CC(c1ccccc1)c1ccccc1O)N1CCCC1 (centres undefined)	-3%	1.8µM*	-21%[46.1 µM]	6%	-1%	-3%
C1CCC[C@H]2CCCN3CC[C@H](CCCCCC[C@@H]4CCCN5CC[C@H](CC1)OC45)OC23	-7%	x	x	-1%	11%	2%
C/C(=N\NC(=O)COc1ccccc1)c1ccc(O)cc1	-1%	x	17%	u	u	-14%
C=CCN1C(=O)/C(=c2\sc3nc(=O)c(Cc4ccccc4)nn3c2=O)c2ccccc21	u	x	6%	18µM*	3.5µM*	-23%
O=C1c2cccc3cccc(c23)N1Cc1ccc(F)cc1	3%	u	-18%	1%	5%	1%
CCOC(=O)CS(=O)(=O)c1nc(-c2ccc(F)cc2)cc(C(F)(F)F)n1	-4%	u	u	16%	u	14%
C/C(=N\Nc1ccc([N+](=O)[O-])cc1)c1ccc(C#N)cc1	-1%	x	11%[7.67 µM]	u	x	u
C=CCC(NC(C)c1ccccc1)c1ccco1 (centres undefined)	7%	-23%	-8%[46.1 µM]	4%	u	7%
O=C1c2ccccc2-c2onc3ccc(NCc4ccco4)c1c23	25µM*	-7%	u	3.2µM*	u	4.5µM*[quencher]
Cc1cccc(-n2cc3c(=O)n(C)c(=O)n(C)c3c2)c1	12%	x	-10%	-6%	u	-1%
O=C1c2ccccc2C(=O)c2c1ccc(O)c2O	-7%	28µM*	x	8.9µM*	u	u
O=C(NNC1OC(CO)C(O)C(O)C1O)c1cccc(Br)c1 (centres undefined)	9%	x	22%	-14%	11µM*	-9%
CC1(C)CC(=O)CC(=O)/C1=N\Nc1c(Cl)cc(Cl)cc1Cl	3%	-4%	17%	u	6.3µM*	-16%
O=C1Nc2ccc(Br)cc2C12NNc1ccccc1O2 (centres undefined)	15%	x	-41%	8.9µM*	9%	7.1µM*[quencher]
Cc1ccccc1CSc1cn(CCNC(=O)c2cccs2)c2ccccc12	-17%	x	x	u	x	7.9µM*[quencher]
COc1ccc(NC(=O)/C(C#N)=C/c2ccc(C)o2)cc1	-2%	x	x	u	x	-5%
CCc1ccc(NC(=S)N(CCN(C)C)C(C)c2ccncc2)cc1 (centres undefined)	-7%	x	-5%	-13%	6%	-18%
Cc1ccc(C(=O)N/N=C(/CC(=O)c2cccs2)C(F)(F)F)cc1	9%	-10%	5%	u	-4%	-17%
CC1Cc2ccccc2N1C(=S)Nc1ccc(S(N)(=O)=O)cc1 (centres undefined)	2%	-4%	9%	1%	-5%	3%
COCC(C)N=C1NN=C(c2cccs2)C(CC(=O)O)S1 (centres undefined)	u	x	-35%	u	13µM*	-18%
CC(C)CN(CC(C)C)S(=O)(=O)c1ccc(C(=O)Nc2sc3c(c2C(N)=O)CCN(C(C)C)C3)cc1	-5%	x	x	-2%	x	u
O=c1oc2ccccc2c(O)c1C=NCc1ccccn1	-2%	u	-29%[46.1 µM]	-20%	28µM*	-9%
